# Bioassay records: PubChem BioAssay, National Center for Advancing Translational Sciences (NCATS)
# TDP1 cell CPT: growth inhibition of DT40 Tdp1-/-;hTDP1 cells with camptothecin (screen for TDP1 inhibitors). actives 12% (n = 420,000). Potency, µM (titrated, usually from 46.2 µM), for inactives: at the top dose activity change, negative = growth inhibition, usual class: inhibitors. chicken DT40 Tdp1-/-;hTDP1 cells + 20 nM CPT, ATP luminescence, 48 h; note: potency is the fitted concentration of half-maximal effect; % is set by controls: 0 for no effect and ±100 for the full control effect; nearly all actives have a fitted effect of over 55% in size
#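 Cell growth measured by CellTiter-Glo luminescence after a minimum 48 h, 37 C compound exposure with 20 nM CPT in Tdp1-knockout DT40 cells stably expressing hTDP1, seeded 400/well; qHTS titration format.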
# SW480 rerep: induces DNA re-replication in SW480 colon adenocarcinoma cells; SW480 DNA re-replication, Hoechst DNA content imaging, 48 h; Potency, µM (series often up to 46.1 µM), without a hit: top-dose re-replication activation, most hits filed as activators; actives 1.8% (n = 340,000); note: potency is the fitted concentration of half-maximal effect; % of control where 0% means no effect; nearly all actives have a fitted effect of over 55% in size
#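 Compounds, transferred as 23 nL by pin tool, were incubated with cells for 48 hr; DNA content per nucleus was then quantified by Hoechst staining and fluorescence plate imaging.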
# TDP1 cell noCPT: qHTS for Inhibitors of human tyrosyl-DNA phosphodiesterase 1 (TDP1): qHTS in cells in absence of CPT; actives 15% (n = 420,000); Potency, µM (doses to about 46.2 µM), inactives show top-dose activity change, negative = growth inhibition, most hits filed as inhibitors; DT40 Tdp1-/- hTDP1 cells, no CPT, ATP luminescence, 48 h; note: potency is the fitted concentration of half-maximal effect; % is set by controls: 0 for no effect and ±100 for the full control effect; nearly all actives have a fitted effect of over 55% in size
#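 Readout: luminescence from CellTiter-Glo after 30 min in the dark at RT. Cells: DT40 Tdp1-/- with stable hTDP1, 400/well. Exposure: compounds alone, ≥48 hr, 37 °C.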
# MCF10A rereplic: inducers of DNA re-replication in MCF 10A breast cells | MCF 10A DNA re-replication, Hoechst nuclear intensity, 48 h | Potency, µM (titrated, usually from 46.1 µM), inactives show at the highest dose activity, positive = re-replication, actives largely listed as activators | actives 2.9% (n = 350,000); note: potency is the fitted concentration of half-maximal effect; % of control where 0% means no effect; nearly all actives have a fitted effect of over 50% in size
# Chronic BCR inh: chronic active BCR signaling inhibition | ABC-DLBCL IkBa-CBG/CBR reporter, luminescence ratio, 4 h | Potency, µM (top dose mostly 46.1 µM), inactives show at the top dose activity change, negative = inhibition, most hits filed as inhibitors | actives 0.05% (n = 340,000) | AID 493014; active = well fitted inhibition curve with a large enough effect in the signal ratio, with a control signal flat, not every such curve was filed as active; inconclusive = small, poorly fitted or top-dose-only effect, or effect the other way, or a change in a side signal; the % refers to the signal ratio;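 note: potency is the fitted concentration of half-maximal effect; plate controls were basal doxycycline-induced cells for no effect and cells given 10 µM MG132 for full effect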
#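 Cell line TMD8 (human ABC DLBCL), stably expressing tet-inducible CBG68-IkBa fusion and CBR; IMDM/0.5% FBS; cpd up to 46 uM; dox induction, 4 h, 37C/5% CO2; dual luminescence; green/red ratio; MG132 control.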
# IL1B secr inh: inflammasome signaling inhibition, IL-1 beta readout; THP-1 LPS/ATP IL-1B secretion, AlphaLISA, 16 h; stronger effect = lower value; activity change, % at 57.5 µM; actives 4.7% (n = 360,000); in the data active = activity change below about -50%; inconclusive = mostly about -30% to -49%; note: % is set by controls: 0 for no effect and ±100 for the full control effect
#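 THP-1 cells pretreated 1 hr with compounds (up to 57.5 uM final), then stimulated with LPS (250 ng/mL final) plus ATP (1.25 mM final); secreted IL-1B measured by AlphaLISA after 16 hr, decreased signal indicating inhibition.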
# * marks the source's active call; other numbers are inactive results; i = inactive; ? = inconclusive; / = no result given; [ ] = dose if it differs, or a comment. An excerpt weighted towards active compounds, which were near 19% of everything screened. Unless noted, calls come from the whole dose curve; as a rule, active = well fitted curve in the direction sought with a large enough effect; inconclusive = small, poorly fitted or top-dose-only effect, or another doubt; inactive = no such curve, though single readings can be large; an effect the other way counts as inactive or inconclusive.
SMILES,TDP1 cell CPT,SW480 rerep,TDP1 cell noCPT,MCF10A rereplic,Chronic BCR inh,IL1B secr inh
OCCN(CCO)CC(O)Cn1c2ccccc2c2ccccc21 (centres undefined),-20%,?,?,1%,?,-4
COc1ccc(N2CCN(C(=O)CSc3ncnc4scc(-c5ccc(C)cc5)c34)CC2)cc1,?,7%,16µM*,1%,/,-23
O=C(Nc1c(C(=O)O)[nH]c2ccc(F)cc12)c1cccc(C(F)(F)F)c1,1%,-2%,-3%,-14%,?,-6
NS(=O)(=O)c1ccc(CCNC(=O)Cc2cccs2)cc1,-11%,-4%,-11%,8%,1%,2
CN(C)CCCN(C(=O)c1cc(-c2cccs2)nc2ccccc12)c1nc2ccc(F)cc2s1,23µM*,?,13µM*,?,?,-59*
CN1CCN(c2ncc3nc(-c4cccs4)c(=O)n(Cc4cccs4)c3n2)CC1,18µM*,/,?,/,/,/
CC1CC2=C(NC(=S)NC2c2cccc(F)c2)/C(=C/c2cccc(F)c2)C1 (centres undefined),?,18%,16µM*,?,?,-64*
CC(C)(C)c1ccc(S(=O)(=O)N2CCC(Oc3ccc(-n4cnnn4)cc3)CC2)cc1,?,/,10µM*,/,/,/
O=C(CCCCn1c(=O)c2ccccc2n(CC(=O)Nc2cccc(F)c2)c1=O)NCc1ccccc1Cl,-4%,/,-13%,/,/,/
CN1c2ccccc2N(C)C1c1ccc2c(c1)OCO2,23µM*,1%,16µM*,0%,3%,29
OC(c1cccc(F)c1)c1ncc(-c2ccc(C(F)(F)F)cc2)[nH]1 (centres undefined),?,/,16µM*,/,/,-16
CCOC(=O)C1(CCOc2ccccc2)CCN(Cc2cc(OC)c(O)c(OC)c2)CC1,29µM*,21%,?,?,-6%,0
CCOc1cc(/C=N/NC(=O)c2ccc(=O)n(C)c2)ccc1O,0%,-4%,-5%,0%,3%,9
Cc1ccccc1OCCSc1nc(C)c(Cc2ccccc2)c(=O)[nH]1,?,/,-20%,/,/,/
Cc1ccc(NC(=S)/C(C#N)=C2/Nc3ccccc3S2)cc1,29µM*,/,23µM*,/,/,32
Cc1nn(CC(=O)Nc2ccc(N3CCOCC3)cc2)c(C)c1Cl,-3%,-2%,1%,-4%,-4%,12
COC(=O)[C@H]1C[C@H](OC(=O)NCc2ccc(OC)c(OC)c2)[C@@]2(O)CN(S(=O)(=O)c3ccc(C)cc3)CC2[C@H]1C(=O)OC (some centres undefined),-14%,/,?,/,/,-5
CC(C)NC(=O)C1(C#N)C=C1c1ccccc1 (centres undefined),?,/,16µM*,/,/,-84*
O=C(CSc1nnc(SCc2ccccc2)s1)N/N=C/c1c[nH]c2ccccc12,2%,-10%,-18%,?,?,52
COc1ccc(-c2noc(CSc3nnc(-c4ccncc4)n3-c3ccc(F)cc3)n2)cc1OC,?,1%,?,-10%,?,?
COC(=O)c1ccc(NC(=O)C2CCCN2C(=O)OCc2ccccc2)cc1 (centres undefined),-19%,10%,-8%,0%,0%,7
S=C(NCc1ccco1)N1CCN(c2cccc(Cl)c2)CC1,?,-9%,?,-1%,3%,0
COc1ccc(Br)cc1C1NC(=O)c2c(sc3c2CCN(C)C3)N1 (centres undefined),-2%,1%,-24%,7%,2%,6
CN(C)CCN(C(=O)CCc1ccccc1)c1nc2c(F)cc(F)cc2s1,-10%,-3%,-20%,-3%,?,0
CCCCc1nc(NCCN2CCOCC2)c(C#N)c2c1COC(C)(C)C2,-25%,25%,?,4%,0%,-6
SMILES,TDP1 cell CPT,SW480 rerep,TDP1 cell noCPT,MCF10A rereplic,Chronic BCR inh,IL1B secr inh
Cc1ccc(-c2nnc(N3CCN(C(=O)Cn4c(=O)n(C)c5ccccc54)CC3)c3ccccc23)cc1,?,-5%,16µM*,17%,-10%,11
CCN1CCN(CCNC(=O)C2CCCN(Cc3nc(-c4cccc(Cl)c4)oc3C)C2)CC1 (centres undefined),21µM*,6%,16µM*,?,?,?
CN(C(=O)COC(=O)c1ccc(S(=O)(=O)N2CCOCC2)cc1)c1ccccc1,3%,-16%,-15%,0%,3%,1
C=CCc1cc(Cl)ccc1OCCCNCCO,?,0%,16µM*,-5%,?,-11
CCn1nnnc1NCc1ccc(N2CCCC2)cc1,?,-1%,?,1%,-7%,1
Cc1cc(-c2nnc3n2N=C(c2ccc(-c4ccccc4)cc2)CS3)n[nH]1,23µM*,3%,15µM*,?,?,-62*
COC(=O)C(NC(=O)c1ccccc1)=C(C)C,18µM*,?,?,?,-3%,18
CCc1ccc(S(=O)(=O)/N=C2\C=C(NS(=O)(=O)c3ccccc3)C(=O)c3ccccc32)cc1,?,12%,-27%,12%,?,59
Cc1nn2c(=O)cc(COC(=O)c3cccc(NC(=O)COc4ccc(C)c(C)c4)c3)nc2s1,17%,/,-6%,/,/,/
O=C(NCCCN1CCCC1=O)Nc1ccccc1F,7%,-5%,22%,-5%,2%,-7
Cc1c(Cl)ccc2c(C(=O)NCCN3CCCCC3)cc(-c3ccccn3)nc12,?,?,9.2µM*,?,0%,-97*
Cc1ccc(N(Cc2ccccc2)C(=O)c2ccc(S(=O)(=O)N3CCOCC3)cc2)cc1,?,-3%,18µM*,11%,?,-60*
Cc1cccc(-c2noc(CNC(=O)c3ccccc3Br)n2)c1,-17%,/,?,/,/,/
CC1Oc2cc3oc4c(O)c(O)ccc4c(=O)c3c(O)c2C1(C)C (centres undefined),?,?,?,15%,/,73
COc1nccc(NCc2ccccc2)c1C#N,-17%,29%,-19%,-1%,/,?
COc1ccc(N=Nc2nc(-c3ccccc3)c(-c3ccccc3)[nH]2)cc1,?,-16%,16µM*,-5%,0%,?
